# Values joined by “and” are separate entries in the source; they are usually repeats but may differ in a detail not shown here. Identical values can stand only once. Results filed as inconclusive are left out. Entries that show only a call come without a potency. The source holds several records for some structures; these can differ, active in one and inactive in another. Unmarked numbers belong to inactive results. Active and inactive are the calls of the source. The call rests on the fitted dose curve; in most records, active means well fitted curve in the direction sought with a large enough effect; inconclusive means small, poorly fitted or top-dose-only effect, or another doubt; inactive means no such curve, though single readings can be large; an effect the other way counts as inactive or inconclusive.
# What was measured:
# [1] = tested on: CRL-7250; assay: Cytotoxic Profiling of Annotated Libraries Using Quantitative High-Throughput Screening (AID 1296008); conditions: Five cell lines viability, CellTiter-Glo ATP luminescence, 48-72 h; max response: hits give low values; further: nearly all actives have a fitted effect of over 60% in size; further: potency means the concentration at half of the fitted maximal effect
# Outline: (§1)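 Cells exposed to compounds for 48 or 72 hr at 37 degrees Celsius. Viability read as ATP-coupled luminescence with CellTiter-Glo after 10 min at room temperature.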
# [2] = tested on: HEK293; assay: as above; conditions: Five cell lines viability, CellTiter-Glo ATP luminescence, 48-72 h; max response: hits give low values
# Outline: as §1
# [3] = tested on: HaCat; assay: as above; conditions: Five cell lines viability, CellTiter-Glo ATP luminescence, 48-72 h; max response: hits give low values
# Outline: as §1
# [4] = tested on: KB-3-1; assay: as above; conditions: Five cell lines viability, CellTiter-Glo ATP luminescence, 48-72 h; max response: hits give low values
# Outline: as §1
# [5] = tested on: NIH3T3; assay: as above; conditions: Five cell lines viability, CellTiter-Glo ATP luminescence, 48-72 h; max response: hits give low values
# Outline: as §1
# [6] = tested on: MCC-13; assay: qHTS assay to identify novel small-molecules to repurpose for Merkel cell carcinoma treatment (AID 1296009); conditions: MCC and control cell lines, CellTiter-Glo viability, 72 h; series mostly up to 46 µM; further: nearly all actives have a fitted effect of over 60% in size; further: potency means the concentration at half of the fitted maximal effect
# Outline: (§2)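 CellTiter-Glo luminescence after 72 hr compound exposure at 37 degree celsius gave cell viability. Libraries NPC and MIPE were run as 8- and 11-point dose responses; RLUs normalized to DMSO (negative) and no-cell (cytotoxicity) controls.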
# [7] = tested on: MCC-26; assay: as above; conditions: MCC and control cell lines, CellTiter-Glo viability, 72 h; series mostly up to 46 µM
# Outline: as §2
# [8] = tested on: MKL-1; assay: as above; conditions: MCC and control cell lines, CellTiter-Glo viability, 72 h; series mostly up to 46 µM
# Outline: as §2
# [9] = tested on: MKL-2; assay: as above; conditions: MCC and control cell lines, CellTiter-Glo viability, 72 h; series mostly up to 46 µM
# Outline: as §2
# [10] = tested on: UISO; assay: as above; conditions: MCC and control cell lines, CellTiter-Glo viability, 72 h; series mostly up to 46 µM
# Outline: as §2
# [11] = tested on: WaGa; assay: as above; conditions: MCC and control cell lines, CellTiter-Glo viability, 72 h; series mostly up to 46 µM
# Outline: as §2
# [12] = tested on: CAOV3; assay: Primary qHTS to identify gynecologic anti-cancer compounds using libraries of approved drugs and bioactive compounds (AID 1345084); conditions: Gynecologic cancer cell panel viability, ATPlite luminescence, 48 h; series mostly up to 57.5 µM; further: nearly all actives have a fitted effect of over 55% in size
# Outline: (§3)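 Cytotoxicity screen measuring ATP content by luciferase luminescence. Each compound is applied at five concentrations for 48 h at 37 C with 5% CO2.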
# [13] = tested on: CRL-7250; assay: qHTS assay to identify novel small-molecules to repurpose for Merkel cell carcinoma treatment (AID 1296009); conditions: MCC and control cell lines, CellTiter-Glo viability, 72 h; series mostly up to 44.8 µM; further: nearly all actives have a fitted effect of over 60% in size; further: potency means the concentration at half of the fitted maximal effect
# Outline: as §2
# [14] = tested on: HACAT; assay: as above; conditions: MCC and control cell lines, CellTiter-Glo viability, 72 h; at 44.8 µM (top of the series) unless noted
# Outline: as §2
# [15] = tested on: HEK293T; assay: as above; conditions: MCC and control cell lines, CellTiter-Glo viability, 72 h; at 44.8 µM (top of the series)
# Outline: as §2
# [16] = tested on: C33A; assay: Primary qHTS to identify gynecologic anti-cancer compounds using libraries of approved drugs and bioactive compounds (AID 1345084); conditions: Gynecologic cancer cell panel viability, ATPlite luminescence, 48 h; series mostly up to 57.5 µM; further: nearly all actives have a fitted effect of over 55% in size
# Outline: as §3
# [17] = tested on: CASKI; assay: as above; conditions: Gynecologic cancer cell panel viability, ATPlite luminescence, 48 h; series mostly up to 57.5 µM
# Outline: as §3
# [18] = tested on: TAB165; assay: qHTS profiling for inhibitors of Plasmodium falciparum proliferation (AID 504749); further: nearly all actives have a fitted effect of over 60% in size; conditions: P. falciparum in erythrocytes, SYBR Green DNA, 72 h; series mostly up to 28.7 µM
# Outline: (§4)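 SYBR Green fluorescence (ex 485 nm, em 535 nm) reports parasite DNA after 72 h compound exposure of infected red cells at 0.3% parasitemia, 2.5% hematocrit; signal normalized to 0.29 uM artemisinin and vehicle wells.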
# [19] = tested on: W2; assay: as above; conditions: P. falciparum in erythrocytes, SYBR Green DNA, 72 h; series mostly up to 28.7 µM
# Outline: as §4
# [20] = tested on: NIH3T3; assay: qHTS assay to identify novel small-molecules to repurpose for Merkel cell carcinoma treatment (AID 1296009); conditions: MCC and control cell lines, CellTiter-Glo viability, 72 h; at 44.8 µM (top of the series) unless noted; further: nearly all actives have a fitted effect of over 60% in size; further: potency means the concentration at half of the fitted maximal effect
# Outline: as §2
structure (smiles),measurement,setting,value
COc1ccc(Cc2nccc3cc(OC)c(OC)cc23)cc1OC,Potency,[1],5.31 µM (active)
same,max response,[1],2.23%
same,Potency,[2],8.41 µM (active)
same,max response,[3],-4.38% and -16.7%
same,max response,[4],-20.5% and -0.283%
same,max response,[5],-6.53%
same,Potency,[6],inactive
same,Potency,[7],inactive
same,Potency,[8],inactive
same,Potency,[9],inactive
same,Potency,[10],inactive
same,Potency,[11],inactive
same,Potency,[12],inactive
O=C(O)C(=O)c1cn(Cc2ccccc2)c2ccc(-c3ccc(OC(F)(F)F)cc3)cc12,max response,[1],-5.5%
same,outcome,[1],inactive
same,max response,[3],-0.483%
same,outcome,[3],inactive
same,outcome,[4],inactive
same,max response,[5],-16.9% and 4.93%
same,outcome,[13],inactive
same,outcome,[14],inactive
same,outcome,[15],inactive
same,Potency,[6],inactive
same,Potency,[7],inactive
same,Potency,[8],inactive
same,Potency,[9],inactive
same,Potency,[10],inactive
same,Potency,[11],inactive
same,Potency,[16],inactive
same,Potency,[12],inactive
same,Potency,[17],inactive
NN=C(N)N,Potency,[18],inactive
same,Potency,[19],inactive
same,outcome,[1],inactive
same,max response,[2],-4.43%
same,max response,[3],-1.38%
same,max response,[4],8.75%
same,max response,[5],-4.47%
same,outcome,[13],inactive
same,Potency,[6],inactive
same,Potency,[7],inactive
same,Potency,[8],inactive
same,Potency,[9],inactive
same,Potency,[10],inactive
same,Potency,[11],inactive
same,Potency,[16],inactive
same,Potency,[12],inactive
same,Potency,[17],inactive
C#CCN(C)[C@H](C)Cc1ccccc1,max response,[1],-4.73%
same,outcome,[1],inactive
same,max response,[3],-9.07% and 1.92%
same,max response,[4],4.15% and -12%
same,max response,[5],3.34%
same,outcome,[5],inactive
same,outcome,[13],inactive
same,outcome,[15],inactive
same,Potency,[6],inactive
same,Potency,[7],inactive
same,Potency,[8],inactive
same,Potency,[9],inactive
same,outcome,[20],inactive
same,Potency,[10],inactive
same,Potency,[11],inactive
same,Potency,[16],inactive
same,Potency,[12],inactive
same,Potency,[17],inactive
OCCOc1ccccc1,Potency,[18],inactive
same,Potency,[19],inactive
same,max response,[1],3.79%
same,max response,[2],1.79%
same,outcome,[3],inactive
same,max response,[4],1.69% and -18.4%
same,max response,[5],0.364%
same,outcome,[14],inactive
same,Potency,[6],inactive
same,Potency,[7],inactive
same,Potency,[8],inactive
same,Potency,[9],inactive
same,Potency,[10],inactive
same,Potency,[11],inactive
same,Potency,[16],inactive
same,Potency,[12],inactive
same,Potency,[17],inactive
CN(C)CCN(C)CCc1ccc(Cl)c(Cl)c1,outcome,[1],inactive
same,max response,[2],0.598%
same,max response,[3],-22.4%
same,max response,[4],0.794%
same,max response,[5],-6.27%
same,outcome,[13],inactive
same,Potency,[6],inactive
same,Potency,[7],inactive
same,Potency,[8],inactive
same,Potency,[9],inactive
same,Potency,[10],inactive
same,Potency,[11],inactive
O=C(O)c1ccc2[nH]cc(CCCCN3CC=C(c4ccccc4)CC3)c2c1,Potency,[18],inactive
same,max response,[1],-7.24%
same,max response,[2],-0.718%
same,outcome,[3],inactive
same,max response,[4],-2.41%
same,outcome,[5],inactive
same,outcome,[14],inactive
same,Potency,[6],inactive
same,Potency,[7],inactive
same,Potency,[8],inactive
same,Potency,[9],inactive
same,outcome,[20],inactive
same,Potency,[10],inactive
same,Potency,[11],inactive
same,Potency,[16],inactive
same,Potency,[12],inactive
same,Potency,[17],inactive
Cc1cc(SCc2sc(-c3ccc(C(F)(F)F)c(F)c3)nc2C)ccc1OCC(=O)O,outcome,[1],inactive
same,max response,[2],-0.859%
same,outcome,[2],inactive
same,outcome,[3],inactive
same,max response,[4],-0.392%
same,outcome,[4],inactive
same,max response,[5],3.63%
same,outcome,[5],inactive
same,outcome,[13],inactive
same,outcome,[14],inactive
same,outcome,[15],inactive
same,Potency,[6],inactive
same,Potency,[7],inactive
same,Potency,[8],inactive
same,Potency,[9],inactive
same,outcome,[20],inactive
same,Potency,[10],inactive
same,Potency,[11],inactive
same,Potency,[16],inactive
same,Potency,[12],inactive
same,Potency,[17],inactive
CC(C)(C)CC(C)(C)c1ccc(O)cc1,Potency,[18],inactive
same,Potency,[1],38.6 µM (active)
same,max response,[1],-2.09%
same,Potency,[2],19.3 µM (active)
same,max response,[3],-11.5%
same,max response,[4],33.4% and 13.2%
same,outcome,[5],inactive
same,Potency,[6],inactive
same,Potency,[7],inactive
same,Potency,[9],24.3 µM (active)
same,outcome,[20],inactive
same,Potency,[10],inactive
same,Potency,[11],34.4 µM (active)
same,Potency,[16],inactive
same,Potency,[12],inactive
same,Potency,[17],inactive
NCC(CC(=O)O)c1ccc(Cl)cc1 (stereo not given),Potency,[18],inactive
same,Potency,[19],inactive
same,max response,[1],2.02%
same,max response,[2],-1.23%
same,outcome,[3],inactive
same,max response,[4],2.79%
same,max response,[5],0.0761%
same,outcome,[14],inactive [at 0.588 µM]
same,"activity change, negative = cytotoxicity",[6],-6.05% [at 0.597 µM]
same,"activity change, negative = cytotoxicity",[7],-16.1% [at 0.597 µM]
same,"activity change, negative = cytotoxicity",[8],-6.57% [at 0.597 µM]
same,"activity change, negative = cytotoxicity",[9],-11.6% [at 0.597 µM]
same,"activity change, negative = cytotoxicity",[10],-4.03% [at 0.597 µM]
same,"activity change, negative = cytotoxicity",[11],-6.81% [at 0.597 µM]
same,"activity change, negative = cytotoxicity",[16],1.19% [at 0.462 µM]
same,"activity change, negative = cytotoxicity",[12],8.76% [at 0.462 µM]
same,"activity change, negative = cytotoxicity",[17],17.3% [at 0.462 µM]
CC(C)CC(N(C)C)C1(c2ccc(Cl)cc2)CCC1 (stereo not given),Potency,[18],inactive
same,Potency,[19],inactive
same,max response,[1],1.51% and -18.8%
same,max response,[2],3.97% and -10.6%
same,max response,[3],-11.1%
same,outcome,[3],inactive
same,max response,[4],20.9% and 1.72%
same,max response,[5],-0.177%
same,outcome,[5],inactive
same,outcome,[14],inactive
same,Potency,[6],inactive
same,Potency,[7],inactive
same,Potency,[8],inactive
same,Potency,[9],inactive
same,outcome,[20],inactive
same,Potency,[10],inactive
same,Potency,[11],inactive
same,Potency,[16],inactive
same,Potency,[12],inactive

# Source: PubChem BioAssay (NCATS)
